# Data from PMC5540273 (PLoS ONE, 2017).
# Tested on: CDC2L2
# Settings: concentration: 1 μM, replicates: in singlicate; n = 1
# 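Further: KINOMEscan kinase panel screen.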
row,SMILES,%Inh [%]
1,Nc1nc(-c2nccs2)c(-c2ccnc3ccccc23)s1 [GW693542],1
2,CC1=C(C(=O)Nc2cc3cn[nH]c3cc2F)C(c2ccc(C(F)(F)F)cc2)CC(=O)N1 (stereo not drawn) [GSK429286],13
3,Cc1cccc(-c2nc(Nc3ccc4[nH]ncc4c3)c3ccccc3n2)n1 [GW857175],9
4,Cc1cc(NCC(c2ccccc2)c2ccccc2)nc(NCc2ccc(C(F)(F)F)cc2)n1 [GW497681],5
5,COC(=O)c1c(-c2ccccc2)c2cc(OC)ccc2c(=O)n1Cc1ccccc1,3
6,Cn1ccc2ncnc(Oc3ccc(Nc4nc5ccccc5[nH]4)cc3)c21,1
7,COc1cc(Nc2nccc(N3CCC(NC(=O)Nc4cc(C)ccc4C)C3)n2)cc(OC)c1OC (stereo not drawn) [GSK1379762],0
8,O=C(Nc1ccccc1)Nc1cccc(Oc2ccc3nccn3n2)c1,5
9,Cl.O=C(Nc1cccc(-c2nn3ncccc3c2-c2ccnc(Nc3cccnc3)n2)c1)c1c(F)cccc1F [GSK312879],7
10,CCn1c(-c2ccccn2)nc2cnccc21 [SB-736398],0
11,CC(C)(C)c1ccc(C(=O)Nc2cn3cc(Cl)ccc3n2)cc1,0
12,Cl.NC(=O)c1cccc(Nc2nccc(Nc3ccc(Oc4cccc(Cl)c4)c(Cl)c3)n2)c1 [GW659008],13
13,Cc1ccccc1-n1cnc2c(N)ncnc21 [SKF-97510],1
14,COc1ccc2nc(-c3cccc(C)n3)nc(Nc3ccncc3)c2c1 [GSK204919],0
15,Cc1nnc(-c2ccc3occ(-c4ccc(S(C)=O)cc4)c3c2)[nH]1 (stereo not drawn),0
16,Cc1cccc(-c2cc(Nc3ccncc3)c3ccccc3n2)n1 [GSK223675],19
17,Cc1csc(-c2nc(Nc3ccncc3)c3ccccc3n2)n1 [GW869640],5

row,SMILES,%Inh [%]
1,Cn1ccc2ncnc(Oc3cccc(C(=O)Nc4ccccc4)c3)c21,0
2,O=C(Nc1n[nH]c2cc(-c3cccc(F)c3F)ccc12)C1CC1 [SB-733894],0
3,Cc1cc(-c2ccc3c(c2)CC[C@@H](N[C@@H](C)c2ccccc2)C3)cnc1N.Cl [GW412617],2
4,Cc1ccc(NC(=O)Nc2cccc(Cl)c2)cc1-c1ccc(C(=O)Nc2ccncc2)cc1 [GSK1398468],22
5,CN(C)CCN(C)C(=O)c1cc(-c2ccncc2)c(-c2ccc(Cl)c(O)c2)o1.Cl.Cl [SB-710397],0
6,O=C(Nc1n[nH]c2nc(-c3nccs3)c(Br)cc12)C1CC1 [SB-742251],0
7,Cc1cccc(-c2nc(C)cc(Nc3ccncc3)n2)n1 [GSK257997],17
8,Cc1cccc(-c2nc(Nc3cccc(C(N)=O)c3)c3ccccc3n2)n1 [GW876019],2
9,COc1cc2ncnc(Nc3ccc4nc(-c5ccccc5)[nH]c4c3)c2cc1OC.Cl [GW282450],16
10,CN1C(=O)C(Nc2ccc(Cl)c(C(=O)O)c2)=C(c2ccc(Cl)cc2)C1=O [SB-404290],0
11,Cc1cccc(-c2nc(Nc3ccncc3)c3ccccc3n2)n1 [GW855857],0
12,CCn1c(-c2cccnc2O)nc2cnccc21 [SB-736715],0
13,COc1ccccc1-c1ccc2c(NC(=O)C3CC3)n[nH]c2n1 [SB-711239],3
14,CS(=O)(=O)c1ccc(-c2nc3n(c2-c2ccncc2)CCC3)cc1 [SKF-105942],0
15,CC(C)(C)c1ccc(C(=O)Nc2cn3cc(-c4cccnc4)ccc3n2)cc1,17
16,Cc1c(Cn2ccn3c(=O)cc(N4CCOCC4)nc23)cccc1C(F)(F)F [GSK2289044],13
17,O=C(O)COc1ncnc2cc(-c3ccc4[nH]ncc4c3)sc12,0

# Tested on: T1, CDC2L5
# T1 construct: gene CDK13
# Settings: concentration: 1 μM, replicates: in singlicate; n = 1
row,SMILES,%Inh [%]
1,Nc1nc(-c2nccs2)c(-c2ccnc3ccccc23)s1 [GW693542],0
2,CC1=C(C(=O)Nc2cc3cn[nH]c3cc2F)C(c2ccc(C(F)(F)F)cc2)CC(=O)N1 (stereo not drawn) [GSK429286],0
3,Cc1cccc(-c2nc(Nc3ccc4[nH]ncc4c3)c3ccccc3n2)n1 [GW857175],20
4,Cc1cc(NCC(c2ccccc2)c2ccccc2)nc(NCc2ccc(C(F)(F)F)cc2)n1 [GW497681],0
5,CSc1nn2c(=O)cc(N3CCOCC3)nc2n1Cc1cccc(C(F)(F)F)c1C [GSK2363608],0
6,COC(=O)c1c(-c2ccccc2)c2cc(OC)ccc2c(=O)n1Cc1ccccc1,0
7,Cn1ccc2ncnc(Oc3ccc(Nc4nc5ccccc5[nH]4)cc3)c21,0
8,COc1cc(Nc2nccc(N3CCC(NC(=O)Nc4cc(C)ccc4C)C3)n2)cc(OC)c1OC (stereo not drawn) [GSK1379762],0
9,O=C(Nc1ccccc1)Nc1cccc(Oc2ccc3nccn3n2)c1,0
10,Cl.O=C(Nc1cccc(-c2nn3ncccc3c2-c2ccnc(Nc3cccnc3)n2)c1)c1c(F)cccc1F [GSK312879],0
11,CCn1c(-c2ccccn2)nc2cnccc21 [SB-736398],100
12,CC(C)(C)c1ccc(C(=O)Nc2cn3cc(Cl)ccc3n2)cc1,6
13,Cl.NC(=O)c1cccc(Nc2nccc(Nc3ccc(Oc4cccc(Cl)c4)c(Cl)c3)n2)c1 [GW659008],0
14,Cc1ccccc1-n1cnc2c(N)ncnc21 [SKF-97510],0
15,COc1ccc2nc(-c3cccc(C)n3)nc(Nc3ccncc3)c2c1 [GSK204919],0
16,Cc1nnc(-c2ccc3occ(-c4ccc(S(C)=O)cc4)c3c2)[nH]1 (stereo not drawn),11
17,Cc1cccc(-c2cc(Nc3ccncc3)c3ccccc3n2)n1 [GSK223675],0
18,Cc1csc(-c2nc(Nc3ccncc3)c3ccccc3n2)n1 [GW869640],8

row,SMILES,%Inh [%]
1,Cn1ccc2ncnc(Oc3cccc(C(=O)Nc4ccccc4)c3)c21,0
2,O=C(Nc1n[nH]c2cc(-c3cccc(F)c3F)ccc12)C1CC1 [SB-733894],8
3,Cc1cc(-c2ccc3c(c2)CC[C@@H](N[C@@H](C)c2ccccc2)C3)cnc1N.Cl [GW412617],0
4,Cc1ccc(NC(=O)Nc2cccc(Cl)c2)cc1-c1ccc(C(=O)Nc2ccncc2)cc1 [GSK1398468],0
5,CN(C)CCN(C)C(=O)c1cc(-c2ccncc2)c(-c2ccc(Cl)c(O)c2)o1.Cl.Cl [SB-710397],0
6,O=C(Nc1n[nH]c2nc(-c3nccs3)c(Br)cc12)C1CC1 [SB-742251],13
7,Cc1cccc(-c2nc(C)cc(Nc3ccncc3)n2)n1 [GSK257997],0
8,Cc1cccc(-c2nc(Nc3cccc(C(N)=O)c3)c3ccccc3n2)n1 [GW876019],10
9,COc1cc2ncnc(Nc3ccc4nc(-c5ccccc5)[nH]c4c3)c2cc1OC.Cl [GW282450],0
10,CN1C(=O)C(Nc2ccc(Cl)c(C(=O)O)c2)=C(c2ccc(Cl)cc2)C1=O [SB-404290],1
11,Cc1cccc(-c2nc(Nc3ccncc3)c3ccccc3n2)n1 [GW855857],0
12,CCn1c(-c2cccnc2O)nc2cnccc21 [SB-736715],0
13,COc1ccccc1-c1ccc2c(NC(=O)C3CC3)n[nH]c2n1 [SB-711239],2
14,CS(=O)(=O)c1ccc(-c2nc3n(c2-c2ccncc2)CCC3)cc1 [SKF-105942],0
15,CC(C)(C)c1ccc(C(=O)Nc2cn3cc(-c4cccnc4)ccc3n2)cc1,0
16,Cc1c(Cn2ccn3c(=O)cc(N4CCOCC4)nc23)cccc1C(F)(F)F [GSK2289044],0
17,O=C(O)COc1ncnc2cc(-c3ccc4[nH]ncc4c3)sc12,5
